Test results as given in PubChem BioAssay (NCI).
About 79,000 compounds went through this panel and 15% of them were active in at least one assay; those are over-represented in the sample as a whole. The source made the active and inactive calls. No stated cut-off is given here; in the data, active means growth inhibition above about 70%; inactive means the rest.

Legend:
[1] = NCI Yeast Anticancer Drug Screen. Data for the rad50 strain (AID 155);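 further: 0% = growth of vehicle-only cultures of the same strain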; settings: S. cerevisiae rad50 strain growth inhibition, hits give high values
Procedure, shortened: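 Vehicle-treated cultures provide the reference for the growth inhibition reported for compound-exposed, repair-deficient yeast.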

[2] = NCI Yeast Anticancer Drug Screen. Data for the mec2-1 strain (AID 157); settings: S. cerevisiae mec2-1 strain, hits give high values
Procedure, shortened: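 Test agents were screened against the mec2-1 yeast strain, with defined DNA repair or cell cycle alteration. Growth was scored as inhibition against vehicle-only controls.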

[3] = NCI Yeast Anticancer Drug Screen. Data for the sgs1 mgt1 strain (AID 161);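 further: 0% = growth of cultures given vehicle only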; settings: S. cerevisiae sgs1 mgt1 strain, hits give high values
Procedure, shortened: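 Mutant yeast exposed to compound; growth scored against vehicle-only wells.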

[4] = NCI Yeast Anticancer Drug Screen. Data for the cln2 rad14 strain (AID 165);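 further: 0% = growth equal to vehicle treated cultures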; settings: S. cerevisiae cln2 rad14 strain, hits give high values
Procedure, shortened: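 Growth of compound-exposed yeast (cln2 rad14 genotype) measured and expressed as inhibition relative to vehicle.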

[5] = NCI Yeast Anticancer Drug Screen. Data for the bub3 strain (AID 167); settings: S. cerevisiae bub3 mutant strain, hits give high values
Procedure, shortened: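 Mutant yeast screening strain plus compound; vehicle-treated cultures serve as the 0% inhibition reference.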

[6] = NCI Yeast Anticancer Drug Screen. Data for the mlh1 rad18 strain (AID 175); settings: S. cerevisiae mlh1 rad18 strain growth inhibition, hits give high values
Procedure, shortened: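 In this whole-cell yeast screen, a strain with altered DNA damage repair is challenged with compound, and its growth is measured against matched vehicle-treated controls.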

[7] = at 5.0 µM (retest, dose inferred, filed as 0.5)
[8] = at 50.0 µM (retest, dose inferred, filed as 5.0)

Measured: growth inhibition

c1ccc(-c2ccc(-c3ccc(C4=NCCN4)cc3)o2)cc1
active: [1]; [8] 91% | [1]; at 50.0 µM 95.7% | [2]; [8] 79% | [2]; at 50.0 µM 95% | [3]; at 50.0 µM 96.8% | [4]; [8] 70% | [4]; at 50.0 µM 89% | [5]; [8] 86% | [5]; at 50.0 µM 95.8% | [6]; [8] 95% | [6]; at 50.0 µM 97.5%
inactive: [1]; [7] 13% | [2]; [7] 16% | [3]; [7] -1% | [3]; [8] 51% | [4]; [7] -21% | [5]; [7] 4% | [6]; [7] 3%

CCCCCCCCCCN1Cc2ccccc2C1
inactive: [2]; [7] 68% | [4]; [7] 68% | [6]; [7] 68%
active: [1]; [7] 77% | [1]; [8] 99% | [1]; at 50.0 µM 99% | [2]; [8] 99% | [2]; at 50.0 µM 97.9% | [3]; [7] 87% | [3]; [8] 99% | [3]; at 50.0 µM 99% | [4]; [8] 99% | [4]; at 50.0 µM 97.5% | [5]; [7] 85% | [5]; [8] 99% | [5]; at 50.0 µM 98% | [6]; [8] 99% | [6]; at 50.0 µM 99.3%

CCCCCCCCCc1cc(O)c(O)cc1CCCCCCCCC
inactive: [1]; [7] -8% | [1]; at 50.0 µM 22.4% | [2]; [7] -13% | [2]; [8] 68% | [2]; at 50.0 µM 25.2% | [3]; [7] -7% | [3]; [8] 42% | [3]; at 50.0 µM 42.9% | [4]; [7] -23% | [4]; at 50.0 µM 54.1% | [5]; [7] -12% | [5]; at 50.0 µM 22.4% | [6]; [7] -2% | [6]; [8] 66% | [6]; at 50.0 µM 1.65%
active: [1]; [8] 80% | [4]; [8] 86% | [5]; [8] 79%

O=C(Nc1cc(Cl)cc(Cl)c1)C(F)(F)F
active: [1]; [8] 98% | [1]; at 50.0 µM 83.9% | [2]; [8] 100% | [2]; at 50.0 µM 87.5% | [3]; [8] 99% | [3]; at 50.0 µM 96.4% | [4]; [8] 99% | [4]; at 50.0 µM 92.4% | [5]; [7] 96% | [5]; [8] 99% | [5]; at 50.0 µM 85% | [6]; [8] 99% | [6]; at 50.0 µM 97.4%
inactive: [1]; [7] 27% | [2]; [7] 34% | [3]; [7] 37% | [4]; [7] 9% | [6]; [7] 59%

CCS(=O)(=O)/C=C\S(=O)(=O)CC
active: [5]; at 50.0 µM 88.3%
inactive: [1]; [7] -154% | [1]; [8] -117% | [1]; at 50.0 µM 37.2% | [2]; [7] -52% | [2]; [8] -36% | [2]; at 50.0 µM 47.5% | [3]; [7] -64% | [3]; [8] -43% | [3]; at 50.0 µM 47.3% | [4]; [7] -49% | [4]; [8] -37% | [4]; at 50.0 µM -12.7% | [5]; [7] -65% | [5]; [8] -59% | [6]; [7] -147% | [6]; [8] -70% | [6]; at 50.0 µM 69%

CC(=O)/C(=C\c1cccs1)C(=O)CCN(C)C
inactive: [1]; [7] 11% | [1]; [8] 25% | [1]; at 50.0 µM 9.05% | [2]; [7] 15% | [2]; [8] 28% | [2]; at 50.0 µM 17.2% | [3]; [7] 10% | [3]; [8] 29% | [3]; at 50.0 µM 34% | [4]; [7] 20% | [4]; [8] 27% | [4]; at 50.0 µM 19.5% | [5]; [7] 4% | [5]; [8] 23% | [5]; at 50.0 µM -2.2% | [6]; [7] 22% | [6]; [8] 30% | [6]; at 50.0 µM 50.1%

O=C(CN(Cc1ccccc1)Cc1ccccc1)N1CCc2c([nH]c3ccccc23)C1c1cccnc1 (configuration not stated)
active: [1]; at 50.0 µM 86.8% | [2]; at 50.0 µM 86.5% | [3]; at 50.0 µM 84.1% | [4]; at 50.0 µM 88.3% | [5]; at 50.0 µM 87.5% | [6]; at 50.0 µM 85%
inactive: [1]; [7] 29% | [1]; [8] 29% | [2]; [7] 27% | [2]; [8] 27% | [3]; [7] 8% | [3]; [8] 8% | [4]; [7] 19% | [4]; [8] 19% | [5]; [7] 11% | [5]; [8] 11% | [6]; [7] 32% | [6]; [8] 32%

CCCCCCCCCCCC(=O)OCC(C)C
inactive: [1]; [7] 5% | [1]; [8] -19% | [1]; at 50.0 µM 0.95% | [2]; [7] -7% | [2]; [8] 20% | [2]; at 50.0 µM -13% | [3]; [7] 0% | [3]; [8] 4% | [3]; at 50.0 µM 7.55% | [4]; [7] 20% | [4]; [8] -11% | [4]; at 50.0 µM -3.95% | [5]; [7] 0% | [5]; [8] -18% | [5]; at 50.0 µM -2.1% | [6]; [7] -16% | [6]; [8] -8% | [6]; at 50.0 µM 15.5%

COC1=C(C)C(=O)C2=C(C1=O)C1C3CC4=C(C(=O)C(OC)=C(C)C4=O)C(CNC(=O)C(C)=O)N3C(C#N)C(C2)N1C (configuration not stated)
inactive: [2]; [7] 53% | [3]; [7] 35% | [5]; [7] 22% | [6]; [7] 51%
active: [1]; [7] 78% | [1]; [8] 98% | [1]; at 50.0 µM 90.2% | [2]; [8] 99% | [2]; at 50.0 µM 92% | [3]; [8] 99% | [3]; at 50.0 µM 91.7% | [4]; [7] 88% | [4]; [8] 96% | [4]; at 50.0 µM 89.6% | [5]; [8] 98% | [5]; at 50.0 µM 90.2% | [6]; [8] 99% | [6]; at 50.0 µM 88.3%
